Experimental data from PubChem BioAssay (EPA / NIEHS).
Inconclusive results are not listed. The source made the active and inactive calls. How the source made its calls, unless noted: active means hit-call score of the fitted dose curve at least 0.9, where 1 is the maximum; inactive means score below 0.9.

What was measured:
[1] = TOX21_p53_BLA_p2_viability: Viability Assessment in the Tox21 HCT-116 p53 Agonism Beta-lactamase Assay, Phase 2 (AID 2283591; active means hit-call score of the fitted dose curve at least 0.9, where 1 is the maximum;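 further: actives lower the ATP signal meaning cytotoxicity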)
Summary of the method: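 HCT116 p53-bla cells, 4000/well, dosed after 5 h plating (217-fold dilution of DMSO stocks) and incubated 16 h at 37C. Viability taken as cellular ATP by CellTiter-Glo luminescence after 30 min RT; signal loss marks cytotoxicity.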

[2] = molecular target: Cellular tumor antigen p53 (Homo sapiens) (UniProt P04637); test: TOX21_p53_BLA_p2_ratio: Tox21 HCT-116 p53 Agonism Beta-lactamase Assay, Ratio, Phase 2 (AID 2283592; active means hit-call score of the fitted dose curve at least 0.9, where 1 is the maximum)
Chain of Cellular tumor antigen p53 (Homo sapiens) (P04637 whole entry, looked up): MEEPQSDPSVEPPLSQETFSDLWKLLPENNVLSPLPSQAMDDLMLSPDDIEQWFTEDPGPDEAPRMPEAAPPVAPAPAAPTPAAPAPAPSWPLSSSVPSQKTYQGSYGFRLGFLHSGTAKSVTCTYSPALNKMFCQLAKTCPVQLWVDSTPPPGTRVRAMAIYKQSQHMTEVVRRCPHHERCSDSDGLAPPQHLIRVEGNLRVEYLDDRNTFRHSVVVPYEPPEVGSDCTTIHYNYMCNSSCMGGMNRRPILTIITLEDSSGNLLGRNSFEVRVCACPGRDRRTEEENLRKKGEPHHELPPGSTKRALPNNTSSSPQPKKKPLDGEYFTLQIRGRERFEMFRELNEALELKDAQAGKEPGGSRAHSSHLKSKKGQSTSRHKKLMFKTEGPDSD
Summary of the method: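 Readout: blue/green (460/530 nm) FRET emission ratio after 2 h CCF4-AM loading at room temperature, excitation 405 nm. HCT116 p53 bla cells, 16 h compound exposure at 37C, 5% CO2; agonist direction fitted against DMSO baseline.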

[3] = TOX21_p53_BLA_p3_viability: Viability Assessment in the Tox21 HCT-116 p53 Agonism Beta-lactamase Assay, Phase 3 (AID 2283593; active means hit-call score of the fitted dose curve at least 0.9, where 1 is the maximum;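 further: cells exposed to compound for 16 h before reading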)
Summary of the method: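 HCT116 cells, 4000/well, dosed 5 h after plating by pin transfer (217-fold dilution from DMSO stock) and incubated 16 h at 37C, 5% CO2. Viability read as ATP luminescence with CellTiter-Glo after 30 min at room temperature.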

[4] = TOX21_p53_BLA_p4_viability: Viability Assessment in the Tox21 HCT-116 p53 Agonism Beta-lactamase Assay, Phase 4 (AID 2283597; active means hit-call score of the fitted dose curve at least 0.9, where 1 is the maximum;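 further: hits lower the luminescence signal meaning cytotoxicity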)
Summary of the method: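 ATP content by CellTiter-Glo luminescence, 30 min RT, read after the beta-lactamase ratio step. Cells: HCT116, 4000/well, compound added after 5 h, exposure 16 h at 37C. Signal loss = reduced viability.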

[5] = TOX21_p53_BLA_p5_viability: Viability Assessment in the Tox21 HCT-116 p53 Agonism Beta-lactamase Assay, Phase 5 (AID 2283600; active means hit-call score of the fitted dose curve at least 0.9, where 1 is the maximum)
Summary of the method: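 ATP luminescence (CellTiter-Glo, 30 min, RT) served as the viability read-out, with loss of signal indicating cytotoxicity. Compounds in DMSO were pinned at a 217-fold dilution onto 4000 cells/well and incubated 16 h, 37C.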

[6] = molecular target: Cellular tumor antigen p53 (Homo sapiens) (UniProt P04637); test: TOX21_p53_BLA_p4_ratio: Tox21 HCT-116 p53 Agonism Beta-lactamase Assay, Ratio, Phase 4 (AID 2283601; active means hit-call score of the fitted dose curve at least 0.9, where 1 is the maximum)
Summary of the method: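 HCT-116 p53 beta-lactamase reporter cells (4000/well) preincubated 5 h, then compound (217-fold dilution of DMSO stock) for 16 h at 37C. CCF4-AM substrate added 2 h at room temperature; 460/530 nm emission ratio fitted upward versus DMSO.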

[7] = CCTE_Shafer_MEA_dev_firing_rate_mean: CCTE's Neural Network Formation Assay for Mean Firing Rate, Shafer Lab (AID 2284031)
Summary of the method: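 Read-out: spike count/recording length, averaged over active electrodes, then AUC across days 5, 7, 9, 12. Rat cortical cultures on MEA; continuous 12-day exposure, media and treatment renewed DIV 5, 9; DMSO baseline.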

[8] = CCTE_Shafer_MEA_dev_per_burst_spike_percent: CCTE's Neural Network Formation Assay for Percent of Spikes in a Burst, Shafer Lab (AID 2284032)
Summary of the method: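 Value is trapezoidal AUC over recordings on days 5, 7, 9 and 12 of the well-mean fraction of spikes falling in single-electrode bursts; rat cortical cultures exposed continuously from plating, treatment renewed DIV 5 and 9, fitted downward against DMSO.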

[9] = CCTE_Shafer_MEA_dev_active_electrodes_number: CCTE's Neural Network Formation Assay for Number of Active Electrodes, Shafer Lab (AID 2284040; active means hit-call score of the fitted dose curve at least 0.9, where 1 is the maximum)
Summary of the method: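 Developing rat cortical networks on MEAs, exposed DIV 0–12. Value is the AUC of active-electrode counts (≥5 spikes/min) from days 5, 7, 9, 12, relative to DMSO.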

[10] = CCTE_Shafer_MEA_dev_burst_rate: CCTE's Neural Network Formation Assay for Burst Rate, Shafer Lab (AID 2284042)
Summary of the method: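 Exposure ran continuously over 12 days of network development in rat cortical cultures, with compound refreshed during full media changes on DIV 5 and 9. Single-electrode bursts per recording time, well-mean over active electrodes, trapezoidal AUC across days 5–12, fitted downward relative to DMSO.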

[11] = CCTE_Shafer_MEA_dev_per_burst_interspike_interval: CCTE's Neural Network Formation Assay for Burst Interspike Interval, Shafer Lab (AID 2284044)
Summary of the method: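 Readout is the average time between spikes inside single-electrode bursts, taken as a well mean across bursting electrodes. Cortical neurons from rat developed networks on MEA plates under continuous 12-day exposure; recordings on days 5, 7, 9 and 12 were integrated by trapezoidal AUC.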

[12] = CCTE_Shafer_MEA_dev_burst_duration_mean: CCTE's Neural Network Formation Assay for Mean Burst Duration, Shafer Lab (AID 2284045)
Summary of the method: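 Rat cortical cultures, 1.5 x 10^5 cells/well with laminin drop; continuous dosing days 0–12, media plus treatment refreshed DIV 5, 9. AxIS adaptive spike detection; mean single-electrode burst duration, AUC over four recordings, negative direction vs DMSO.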

[13] = CCTE_Shafer_MEA_dev_interburst_interval_mean: CCTE's Neural Network Formation Assay for Mean Interburst Interval, Shafer Lab (AID 2284046);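 further: well-mean interburst interval of bursting electrodes as AUC over four recording days; curve fitted for decrease in interburst interval relative to DMSO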
Summary of the method: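 Primary rat cortical neurons on PEI-coated 48-well MEA plates (laminin added with cells at plating) (16 electrodes/well), exposed from plating day 0 with renewal at DIV 5 and 9. Mean inter-burst interval averaged over bursting electrodes, AUC across days 5, 7, 9, 12; DMSO baseline.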

[14] = CCTE_Shafer_MEA_dev_inter_network_spike_interval_mean: CCTE's Neural Network Formation Assay for Mean Inter-network Spike Interval, Shafer Lab (AID 2284047)
Summary of the method: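 Mean time between consecutive network-spike peaks, recorded extracellularly (adaptive spike detection) on DIV 5, 7, 9 and 12, summarized as trapezoidal AUC. Rat cortical cultures on MEAs dosed continuously days 0–12, re-dosed at feeds; loss-of-signal fit relative to DMSO.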

[15] = CCTE_Shafer_MEA_dev_network_spike_number: CCTE's Neural Network Formation Assay for Number of Network Spikes, Shafer Lab (AID 2284048)
Summary of the method: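 Rat cortical primary cultures on 48-well MEA (16 electrodes/well); continuous exposure DIV 0–12, full medium and treatment exchange DIV 5, 9. Readout: network spike count, AxIS adaptive detection, recordings DIV 5/7/9/12 collapsed to AUC; loss-of-signal fit, DMSO baseline.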

[16] = CCTE_Shafer_MEA_dev_spike_duration_mean: CCTE's Neural Network Formation Assay for Mean Spike Duration, Shafer Lab (AID 2284051);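 further: mean network spike duration pooled as area under curve over DIV 5 to 12 recordings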
Summary of the method: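 Spontaneous activity was recorded on days 5, 7, 9 and 12 from rat cortical cultures grown on microelectrode arrays and dosed continuously from day 0, with media and compound renewed after the DIV 5 and 9 recordings. Network-spike duration was collapsed by area under the curve.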

[17] = CCTE_Shafer_MEA_dev_network_spike_duration_std: CCTE's Neural Network Formation Assay for Standard Deviation of Network Spike Duration, Shafer Lab (AID 2284052);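 further: hits are decreases in network spike duration SD versus DMSO vehicle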
Summary of the method: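 Network spike duration variability was collapsed across recordings on days 5, 7, 9 and 12 by trapezoidal area-under-curve and fitted downward against DMSO. Cultures were rat cortical neurons on PEI-coated MEA plates, dosed continuously from plating, refed with compound DIV 5/9.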

[18] = CCTE_Shafer_MEA_dev_per_network_spike_spike_number_mean: CCTE's Neural Network Formation Assay for Mean Number of Spikes in a Network Spike, Shafer Lab (AID 2284053)
Summary of the method: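 Mean spike count within each network spike, taken in a 0.05 s window at its peak, was recorded on days 5, 7, 9 and 12 and integrated as trapezoidal area under the curve. Rat cortical cultures on MEA plates received continuous compound from day 0, refreshed at medium changes on DIV 5 and 9.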

[19] = CCTE_Shafer_MEA_dev_per_network_spike_spike_percent: CCTE's Neural Network Formation Assay for Percent of Spikes in a Network Spike, Shafer Lab (AID 2284054)
Summary of the method: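 Read-out: percent of spikes falling in a 0.05 s window at network-spike peak, from spontaneous MEA recordings on days 5, 7, 9 and 12; trapezoidal AUC; loss of signal versus DMSO. Rat cortical cultures, compound present throughout.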

[20] = CCTE_Shafer_MEA_dev_LDH: CCTE's Lactate Dehydrogenase Assay for Cytotoxicity in the Neural Network Formation Assay, Shafer Lab (AID 2284068; active means hit-call score of the fitted dose curve at least 0.9, where 1 is the maximum;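 further: exposure for twelve days from plating with re-dosing on DIV 5 and 9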)
Summary of the method: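 Primary rat cortical neurons were cultured on PEI-coated MEA plates and exposed from plating through day 12, with compound renewed at medium changes on DIV 5 and 9. LDH activity was read spectrophotometrically; loss of signal versus DMSO indicates reduced viability.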

[21] = UKN5_HCS_SBAD2_neurite_outgrowth: University of Konstanz (UKN) Leist Lab Neurite Outgrowth Assay in human iPSC-derived immature Dorsal Root Ganglia Neurons (UKN5) (AID 2284070); conditions: actives raise or lower the signal
Summary of the method: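 Cryopreserved SBAD2 peripheral neurons were seeded at 100.000 cells/cm2 in N2-S/KSR medium containing CHIR99021, SU5402 and DAPT, then exposed to compounds for 24 h. Neurite area from calcein-AM high-content imaging was fitted bidirectionally against DMSO.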

[22] = CCTE_Shafer_MEA_dev_mutual_information_norm: CCTE's Neural Network Formation Assay for Mutual Information Normalization, Shafer Lab (AID 2284091)
Summary of the method: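 Neurons from rat cortex were seeded at 1.5 x 10^5 cells/well onto PEI-coated MEAs in a laminin drop, then exposed to compound from day 0 for twelve days. Network recordings on four days gave mutual information, summarised by AUC relative to DMSO.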

[23] = CCTE_Shafer_MEA_dev_correlation_coefficient_mean: CCTE's Neural Network Formation Assay for Mean Correlation Coefficient, Shafer Lab (AID 2284093)
Summary of the method: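 Primary rat cortical neurons on PEI-coated 48-well MEA plates (16 electrodes/well) were exposed from plating day 0 through DIV12, with compound renewed at DIV5 and 9. Pairwise spike correlations were averaged per well; trapezoidal AUC across DIV5, 7, 9, 12.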

[24] = UKN2_HCS_IMR90_neural_migration: University of Konstanz (UKN) Leist Lab Neural Crest Cell Migration Assay in human induced IMR90 Pluripotent Stem Cells (UKN2) (AID 2284204); conditions: actives raise or lower the signal
Summary of the method: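 Stopper-exclusion migration (cMINC), human iPSC-derived neural crest cells; N2-S + EGF/FGF; compound added 24 h post-stopper removal, 24 h exposure. Readout: calcein-AM/Hoechst 30 min, HCS fluorescence imaging; bidirectional fitting, DMSO baseline.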

[25] = CCTE_Mundy_HCI_Cortical_Synap_Neur_Matur_NeuriteSpotCountPerNeuriteLength: CCTE's Synaptogenesis and Neurite Maturation Assay in rat cortical cells for Neurite Spot Count per Neurite Length, Mundy Lab (AID 2284210)
Summary of the method: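 Read-out: synaptophysin puncta counted along MAP2-stained neurites, normalised to neurite length, by automated high-content imaging. Rat cortical cells; AraC DIV 5; chemical dosing DIV 7; termination DIV 12. DMSO baseline.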

[26] = CCTE_Mundy_HCI_Cortical_NOG_NeuriteLength: CCTE's Neurite Outgrowth Assay in rat cortical cells for Neurite Length, Mundy Lab (AID 2284213)
Summary of the method: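 First, rat primary cortical cells were plated and, 2 h later, given test chemical as a 1/10 dilution. Finally, βIII-tubulin immunostaining enabled automated imaging of neurite length.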

[27] = CCTE_Mundy_HCI_Cortical_Synap_Neur_Matur_NeuriteSpotCountPerNeuron: CCTE's Synaptogenesis and Neurite Maturation Assay in rat cortical cells for Neurite Spot Count per Neuron Count, Mundy Lab (AID 2284215)
Summary of the method: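 Read-out: neurite-associated synaptophysin puncta per neuron, imaged by high-content analysis after MAP2, synaptophysin and Hoechst staining. Rat primary cortical cultures, dosed DIV 7 through DIV 12; DMSO served as baseline.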

[28] = CCTE_Mundy_HCI_Cortical_Synap_Neur_Matur_SynapseCount: CCTE's Synaptogenesis and Neurite Maturation Assay in rat cortical cells for Synapse Count, Mundy Lab (AID 2284218)
Summary of the method: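 Read-out: synapse number per neuron, automated high-content imaging of fixed cells immunostained for MAP2 and synaptophysin plus Hoechst nuclei. Rat primary cortical cultures, AraC at DIV 5, chemical dosing DIV 7–12. Positive-direction fit relative to DMSO.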

[29] = CCTE_Mundy_HCI_Cortical_Synap_Neur_Matur_CellBodySpotCount: CCTE's Synaptogenesis and Neurite Maturation Assay in rat cortical cells for Cell Body Spot Count, Mundy Lab (AID 2284223)
Summary of the method: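 Read-out: cell body-associated synaptophysin puncta per neuron, imaged after MAP2, synaptophysin and Hoechst staining. Rat cortical cells, AraC DIV 5, chemical dosing DIV 7, fixation DIV 12. Activity fitted in positive direction relative to DMSO baseline.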

[30] = UKN4_HCS_LUHMES_cell_viability: Viability Assessment in the University of Konstanz (UKN) Leist Lab Neurite Outgrowth Assay in human LUHMES cells (UKN4) (AID 2284232)
Summary of the method: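 Day-2 differentiated LUHMES, 30000 cells/well, dosed ~30 min–2 h post-seeding; 24 h treatment incl. staining; Hoechst H-33342 + calcein-AM at 23.5 h; HCS imaging; DMSO-normalized, bidirectional fit.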

[31] = UKN2_HCS_IMR90_cell_viability: Viability Assessment in the University of Konstanz (UKN) Leist Lab Neural Crest Cell Migration Assay in human induced IMR90 Pluripotent Stem Cells (UKN2) (AID 2284233);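 further: cells exposed to compound for 24 h after a 24 h migration phase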
Summary of the method: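 Viability read as calcein-AM fluorescence by high-content imaging, Hoechst co-stain, 30 min. Human iPSC (IMR90) neural crest cells had migrated 24 h into stopper-defined gaps before 24 h chemical exposure. Fitted bidirectionally relative to DMSO.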

[32] = CCTE_Mundy_HCI_hNP1_Casp3_7: CCTE's Caspase-Glo 3/7 Assay in human neuroprogenitor cells for Apoptosis, Mundy Lab (AID 2284240)
Summary of the method: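 Luminescent caspase-3/7 readout, 26.5 h post-dose, in human neural progenitor cells from WA09 embryonic stem cells. Cells grew 40–44 h at 37 °C, 5% CO2 before chemical addition. Activity analysed as signal increase over DMSO baseline.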

Measured: outcome

COC(=O)[C@H]1[C@@H](OC(=O)c2ccccc2)C[C@@H]2CC[C@H]1N2C
inactive: all assays above
